Rows were chosen to be rich in hits. Some 1.4% of all compounds tested hit in one or more screens of this group.
Mtb MbtI inh: blocks the Mycobacterium tuberculosis siderophore enzyme MbtI. AID 493033. 100,000 tested, 0.89% active. P9WFX0. purified MbtI enzyme, fluorescence intensity read-out. inhibition, % (no concentration beside the values); in the data active means inhibition mostly above about 56%, no sharp cut-off; inactive means mostly below about 77%
PV pol inh: poliovirus RNA polymerase inhibition; P03300; poliovirus polymerase elongation, fluorescence polarization; stronger effect = lower value; % elongation, % (compound at 16.7 µg/mL); 150,000 tested, 0.66% active; in the data active means % elongation below about 90%
MenB inh: inhibitors of Mycobacterium tuberculosis MenB enzyme; P9WNP5; MenB enzyme assay, absorbance read-out; inhibition, % (no concentration beside the values); 100,000 tested, 0.43% active; in the data active means inhibition above about 21%, passing the limit was not always enough
Target sequence (P9WNP5 whole entry, looked up): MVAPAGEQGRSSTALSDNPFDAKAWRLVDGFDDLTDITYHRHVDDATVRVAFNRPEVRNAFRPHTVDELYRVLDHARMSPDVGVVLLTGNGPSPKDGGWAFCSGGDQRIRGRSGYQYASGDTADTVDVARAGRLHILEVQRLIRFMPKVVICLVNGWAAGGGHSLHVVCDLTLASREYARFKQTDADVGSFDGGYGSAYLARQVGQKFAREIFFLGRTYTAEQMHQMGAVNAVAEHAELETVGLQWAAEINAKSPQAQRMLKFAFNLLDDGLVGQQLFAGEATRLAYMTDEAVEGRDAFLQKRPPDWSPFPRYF
Starred values were filed as active, the others as inactive; i = inactive; nt = no result shown.

SMILES	Mtb MbtI inh	PV pol inh	MenB inh
NC(=S)NCC1CCCO1 (centres undefined)	89.2*	97.0	-15.2
CC(C)c1ccc(C(=O)CCN(C)C)cc1	nt	98.0	-15.0
O=C(N1CCOCC1)N1CCN(c2ccccc2F)CC1	2.3	102.0	-14.4
COc1ccc(C2C(=O)c3ccccc3C2=O)cc1	2.8	100.0	4.9
COCC(=O)Nc1ccccc1C(C)C	-6.6	98.0	1.3
CCN(CC)c1ccc(C=C2C(=O)OC3(CCCC3)OC2=O)cc1	72.3*	110.0	-96.3
Cc1c(-c2cccc(NC(=O)CC(C)C)c2)nc2ncccn12	129.8	99.0	-30.2
NC1CCC(c2ccccc2)CC1 (centres undefined)	-11.2	101.0	-17.6
Oc1ccc(O)cc1	96.9*	99.0	3.3
CN(C)c1ccc(CNCc2ccccc2)cc1	5.9	102.0	0.0
CCN(CC)S(=O)(=O)c1ccc2c(c1)CCCN2	26.1	106.0	0.7
O=C1NC2(CCCCC2)N(C(=O)c2cccs2)C2=C1CCCC2	21.3	100.0	-4.9
O=C(N1CCOCC1)N1CCN(c2ccccc2)CC1	2.2	99.0	36.3*
CCn1c(NCc2ccccc2)nc2ccccc21	1.6	100.0	38.1*
O=C(O)c1cc(=O)c2cc(Br)ccc2o1	nt	106.0	-5.4
CCN1C/C(=C/c2ccc(O)cc2)C(=O)/C(=C/c2ccc(O)cc2)C1	-2.8	102.0	-172.2
O=C1[C@H]2CSC3(C(=O)c4ccccc4C3=O)N2C(=O)[C@H]2CSC3(C(=O)c4ccccc4C3=O)N12	99.8*	99.0	-4.9
O=C(COC(=O)c1cc(Br)ccc1O)NC1CCCCC1	-26.2	101.0	nt
CCOC(=O)c1[nH]c(CSc2nncs2)c(C(=O)OCC)c1C	-3.6	116.0	-23.3
CCOC(=O)c1ccc(NC(=O)c2cnc3c(-c4ccc(F)cc4)c(C)nn3c2C)cc1	nt	51.0*	nt
O=c1[nH]c(-c2ccco2)nc2sc3c(c12)CCCC3	i	103.0	nt
CC1=CC(C)=NC2Nc3c(C)cc(C)cc3C(=N)C12 (centres undefined)	51.7	86.0*	-278.9
Cc1ccc(/C=C/C2=CC(=C(C#N)C#N)CC(C)(C)C2)o1	14.9	151.0	-36.1
Cn1c(C2CC2)n[nH]c1=S	17.4	108.0	-51.8
CC(O)CNCc1ccc(-c2ccccc2)o1 (centres undefined)	1.8	100.0	8.4
SMILES	Mtb MbtI inh	PV pol inh	MenB inh
CC[n+]1c(-c2ccccc2)c2cc(N)ccc2c2ccc(N)cc21	3.9	75.0*	11.5
O=C(CSc1nnc(SCC(=O)N2CCCC2)s1)N1CCCC1	91.5*	103.0	12.7
COc1ccc(C2=NN(C(C)=O)CC2)cc1	-67.4	100.0	-0.4
COC(=O)c1c(-c2cccs2)csc1NC(=O)c1ccc(C)cc1	nt	76.0*	nt
COc1cccc(-c2cc(C(=O)NCC(C)C)no2)c1	-8.6	103.0	-9.5
CCOc1ccccc1C(=O)NCC(=O)O	0.6	102.0	nt
Cc1ccc(NC(=O)COC(=O)c2c(C)nsc2N)cc1C	5.8	104.0	-16.5
Cc1[nH]c2ccc(-c3nnc(SCC(=O)N4c5ccccc5CCc5ccccc54)o3)cc2c1C	46.8	103.0	-185.6
COc1cc(OC)c(OC)cc1CN1CCN(c2cccc(C)c2C)CC1	-0.6	96.0	4.1
COc1ccc(CN(CC(=O)NC2CCCC2)C(=O)Cn2nnc(-c3ccc(OC)cc3)n2)cc1	2.1	102.0	32.7*
O=C(O)C1CCCCC1C(=O)Nc1ccc(CN2CCCCC2)cc1 (centres undefined)	-1.4	104.0	-21.6
Cn1c(N)nc(N)c(NC(=O)COc2ccc(Cl)cc2Br)c1=O	0.9	72.0	7.1
CCCn1c(=O)[nH][nH]c1=S	87.8*	100.0	3.4
Cc1ccc(/C=C2/NC(=O)N(Cc3ccc(Br)cc3)C2=O)o1	62.6	102.0	-26.1
CCSc1nnc(-c2cccc(S(=O)(=O)N(C)C)c2)n1-c1ccc(F)cc1	-36.8	105.0	0.7
c1ccc(CN2CCCC(c3ccccc3)C2)cc1 (centres undefined)	-10.9	nt	nt
CC1(C)Cc2ccccc2C2=NNC(=O)C2=N1	4.9	84.0*	6.5
C=CCN(C(=O)CSc1nc2c(c(=O)[nH]1)CCC2)c1ccccc1	35.0	101.0	-3.4
Nc1nonc1C(=O)N1CCCC1	9.7	104.0	46.0*
Cc1cc(C)c2c(N)c(C3=NC(C)(C)Cc4ccccc43)sc2n1	nt	107.0	-12.1
CCc1c(C)sc(NC(=O)c2noc3c2CC(C(C)(C)C)CC3)c1C#N (centres undefined)	36.0	98.0	-15.9
CC(c1ccccc1)C1CC(=O)N(c2ccc(OC(F)(F)F)cc2)C1=O (centres undefined)	nt	103.0	-22.7
O=C(Sc1ccc(Cl)cc1)c1cnn(-c2ccccc2)c1C(F)(F)F	53.7*	105.0	-21.4
OC1(CCC2(O)CCCC2)CCCC1	-4.8	100.0	28.2*
Cc1ccc(C(N)=S)c(=O)[nH]1	172.6	85.0*	-54.9
SMILES	Mtb MbtI inh	PV pol inh	MenB inh
CC1=NN(c2nc3ccccc3[nH]2)C(=O)C1Cc1ccccc1 (centres undefined)	75.7*	107.0	-74.1
Clc1ccc2c(c1)CCN2	27.1	100.0	36.3*
Nn1c(SCCOc2ccccc2)nnc1-c1ccccc1	34.2	79.0*	-29.6
COC(=O)C1=C(C)SC(N)=C(C#N)C1c1ccc(OC(C)C)c(OC)c1 (centres undefined)	nt	100.0	-9.9
CN(C)Cc1cc(C=NC2CCCCC2)c(S)s1	nt	109.0	-3.2
Sc1sccc1C=NC1CCCCC1	98.8*	98.0	-206.0
CN(Cc1nnc(-c2ccccc2)o1)C(=O)Nc1ccc(F)cc1	6.4	101.0	7.3
O=C(NCCn1ccc2ccccc21)c1cccc2ccccc12	6.9	101.0	-17.7
CCC(C)NC(=O)CCC(=O)NNc1nc2ccccc2c2nc(C)nn12 (centres undefined)	nt	36.0*	nt
CN1C(=O)C2C=CC=CC2NC1=S (centres undefined)	43.6	87.0*	-73.3
COc1ccc(N2CC(NC(=O)/C=C\c3ccc4c(c3)OCO4)CC2=O)cc1OC (centres undefined)	nt	105.0	nt
CC12CN3CC(C)(CN(C1)C3c1ccc(O)cc1)C2 (centres undefined)	-3.2	105.0	-17.7
CCn1c(=O)c2sccc2n2c(CCCC(=O)N3CCN(c4ccc(OC)cc4)CC3)nnc12	nt	49.0*	nt
CCc1nn(CC(=O)NC(C)c2ccc3c(c2)OCCO3)c(=O)c2cc3sc(C)cc3n12 (centres undefined)	1.8	100.0	-10.3
CCOC(=O)c1cnc2ccc(OCC)cc2c1NCCN(C)C	35.2	101.0	-9.0
CN1C(=O)S/C(=C\c2ccc(I)cc2)C1=O	3.8	99.0	-31.0
O=c1[nH]c(Nc2ccccc2)cc2ccccc12	65.3	76.0*	-16.6
COc1ccc(NC(=O)CNS(=O)(=O)/C=C/c2ccc(C)cc2)cn1	0.6	104.0	5.1
OCCC12CC3CC(CC(CO)(C3)C1)C2	4.7	98.0	-20.1
CC(=O)NC12CC3CC(C1)CC(C(=O)OCC(=O)Nc1cc(C)nn1-c1ccccc1)(C3)C2	-1.8	102.0	-20.5
O=C1CC(Sc2ccc(Cl)cc2)C(=O)N1c1ccc(Br)cc1 (centres undefined)	nt	107.0	0.5
Cc1nnsc1C(=O)Oc1ccc(Cl)cc1	nt	102.0	nt
CCc1cc(C(c2ccc(Cl)cc2)N2CCN(CCO)CC2)c(NC(=O)c2ccccc2)s1 (centres undefined)	14.3	103.0	-19.2
O=C(/C=C/c1ccco1)NC(=S)NC12CC3CC(CC(C3)C1)C2	-1.2	101.0	-0.2
